PubChem BioAssay (NCATS)
Values joined by “and” are separate entries in the source; they are usually repeats but may differ in a detail not shown here. Equal entries are not always repeated. A number with no mark means an inactive call. Where a call stands in place of a potency, no number is given. Active and inactive are the calls of the source. Calls come from the whole dose curve; as a rule, active = well fitted activation curve with a large enough effect; inconclusive = small, poorly fitted or top-dose-only effect; inactive = no such curve, though single readings can be large or run the other way.

molecular target: Cytochrome P450 3A4 (Homo sapiens) (UniProt P08684); assay: qHTS Assay for Activators of Cytochrome P450 3A4 (AID 885); conditions: recombinant CYP3A4, Luciferin-PPXE luminescence, 60 min; series mostly up to 57.1 µM; note: nearly all actives have a fitted effect of over 65% in size
Sequence (P08684 whole entry, looked up): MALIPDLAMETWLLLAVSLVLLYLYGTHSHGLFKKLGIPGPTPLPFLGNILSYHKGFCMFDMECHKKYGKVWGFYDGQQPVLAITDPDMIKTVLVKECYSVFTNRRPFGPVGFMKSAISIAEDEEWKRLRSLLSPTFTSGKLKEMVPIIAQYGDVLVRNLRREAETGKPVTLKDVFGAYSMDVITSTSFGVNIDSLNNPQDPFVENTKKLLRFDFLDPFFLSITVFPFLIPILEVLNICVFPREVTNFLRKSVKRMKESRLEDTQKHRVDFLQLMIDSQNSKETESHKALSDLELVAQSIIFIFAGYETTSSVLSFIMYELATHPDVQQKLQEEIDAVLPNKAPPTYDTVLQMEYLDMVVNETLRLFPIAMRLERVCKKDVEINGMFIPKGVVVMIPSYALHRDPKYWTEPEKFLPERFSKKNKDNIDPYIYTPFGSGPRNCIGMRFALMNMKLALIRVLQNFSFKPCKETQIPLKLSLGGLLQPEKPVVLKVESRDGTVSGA
Protocol: NIH Molecular Libraries Screening Centers Network [MLSCN]
NIH Chemical Genomics Center [NCGC]
The P450 gene superfamily is involved in the metabolism and clearance of xenobiotics. This assay used human CYP3A4 to measure the dealkylation of luciferin-6' phenylpiperazinylyl (Luciferin-PPXE; […]) to luciferin. The luciferin is then measured by luminescence after the addition of a luciferase detection reagent. Luciferin-PPXE concentration in the assay was equal to its KM for CYP3A4. Inhibitors and some substrates limit the production of luciferin, and decrease measured luminescence; activators increase the production of luciferin and luminescence.
NCGC Assay Protocol Summary:
Two uL of enzyme and substrate mix (final concentrations: 20nM CYP3A4, 25uM Luciferin-PPXE, 200mM KPO4) were dispensed into a white, solid bottom 1536-well microtiter plate. 23nL of compound was transferred by a pin tool. The plate was incubated at RT for 10 min. Two uL of an NADPH regeneration solution (Promega supplied reagent) was dispensed and the reaction was allowed to continue for 60 min at RT. Then the reaction was stopped by reconstituted luciferin detection buffer. After another 20 min of incubation the plate was read on the ViewLux (Perkin Elmer) at 60 sec exposure and 2x2 binning. This protocol was carried out with Promega-Glo reagents and further information can be found at http://www.promega.com/tbs/tb325/tb325.pdf. Data were normalized to the to AC100 inhibition (57 uM ketoconazole).
Keywords: P450, CYP2D6, Luciferase, MLSMR, MLSCN, NIH Roadmap, qHTS, NCGC
Potency is the fitted concentration of half-maximal effect.

Compound	activity change, positive = activation	Potency
Cc1cc(F)ccc1OC1C=CC(c2ccc3c(c2)OCO3)OC1CO (stereo not given)	-72.5% [at 11.4 µM]	
COC(=O)[C@@H]1C[C@@]2(O)[C@H](O)[C@H](O)[C@H](O)C[C@H]2N1Cc1cc(OC)cc(OC)c1		inactive
COC(=O)C(C(C)=O)C(NC(=O)NCc1ccccc1)c1ccccc1 (stereo not given)	-69.4% [at 11.4 µM]	
CCC1=C(OC(=O)N(CC)CC)N2C(=O)OC(=NCCOC)[C@]2(C)[C@H]2C1=CC[C@H]1C(=O)N(CC(=O)OC)C(=O)[C@H]12		inactive
CCCCCCN(C(=O)CCCCCN1C(=O)NC(C2CC2)C(C(=O)OCc2ccccc2)=C1C)C(C(=O)NCCCC)c1ccc(OCC(=O)OC)c(C(=O)OC)c1 (stereo not given)		inactive
C=C1C(=O)OC2C[C@@]3(C)CCCC(C)C3=CC12 (stereo not given in full)		inactive
COC(=O)c1ccc(C(NC(=O)OCc2ccccc2)/C(F)=C/[C@@H](C)C(=O)NCc2nc3ccccc3s2)cc1 (stereo not given in full)		inactive
CC(C)NC(=O)[C@@H]1C[C@@]1(C)[C@@H](NC(=O)OCc1ccccc1)c1ccccc1		inactive
CO[C@H]1COC(=O)C/C=C\[C@H](C)COC(=O)[C@@H](OCc2ccccc2)/C=C\[C@@H]1C	-41.2% [at 11.4 µM]	
CCCCCC(=O)O[C@@]1(C(C)=O)CCC2C3CCC4=CC(=O)CC[C@@]4(C)C3CC[C@]21C (stereo not given in full)		inactive
C/C(CCN1CCc2nc(-c3ccccc3)c(-c3ccccc3)cc2C1)=N\OC[C@@H](C)[C@H](OCc1ccccc1)C(C)C	-51.7% [at 11.4 µM]	
COC(=O)[C@@H]1C[C@H]2CC[C@H](O)C[C@H]2N1Cc1ccccc1OS(=O)(=O)c1ccc(C)cc1		inactive
O=C(N/N=C1/C[C@@H](O)[C@@H](O)[C@@H]2[C@H]3C(=O)N(c4ccc(F)cc4F)C(=O)[C@@H]3CC[C@H]12)OCc1ccccc1	-37% [at 11.4 µM]	
c1ccc(-c2csc(-c3nc4ccccc4[nH]3)n2)cc1		inactive
CCc1cc2c(nc1CC)CCN(CC/C(C)=N/O[C@@H](C)c1cn([C@H](CO)Cc3ccccc3)nn1)C2	-78.5% [at 11.4 µM] and -65.5% [at 11.4 µM]	
COC(=O)C(C(=O)OC)C1O[C@@]23COCCC2(C)C3c2ccccc21 (stereo not given in full)	-34.9% [at 11.4 µM]	
[C-]#[N+]/C(C#N)=C\c1cc(C(C)(C)C)c(O)c(C(C)(C)C)c1		inactive
Cn1c(-c2nc(-c3ccccc3)cs2)nc2ccccc21		inactive
C/C(CCN1CCc2nc(-c3ccccc3)c(-c3ccccc3)cc2C1)=N\O[C@@H](C)c1cn([C@H](CO)Cc2ccccc2)nn1	-54.2% [at 11.4 µM] and -52.4% [at 11.4 µM]	
C#CCCCO/N=C1/C[C@@H](O)[C@@H](O)[C@@H]2[C@@H]3C(=O)N(Cc4ccccc4)C(=O)[C@H]3CC[C@H]12	-103% [at 11.4 µM]	

Compound	activity change, positive = activation	Potency
C=CCC1C=CC(Oc2ccc(OC)cc2)C(COC(=O)c2ccc(Br)cc2)O1 (stereo not given)	-92.4% [at 11.4 µM]	
O=c1cc(-c2cccc(O)c2)oc2cccc(O)c12		inactive
FC(F)(F)c1ccc(CN2C[C@@H]3C(c4ccccc4)C4(c5cccnc5)CC3(C4)[C@H]2c2ccccc2)cc1 (stereo not given in full)		inactive
CC(=O)N1CC=CC1(CC(C)C)C(=O)NCc1ccccn1 (stereo not given)		inactive
COC(=O)c1ccc(C(NC(=O)OCc2ccccc2)/C(C)=C/[C@@H](C)C(=O)NC2CCCCC2)cc1 (stereo not given in full)		inactive
CC1=C(C(=O)OCc2ccccc2)C(C2CCCCC2)NC(=O)N1CCCCCC(=O)O (stereo not given)		15.8 µM (active)
CC(=O)OC1CC(OC(C)=O)[C@]2(C)C(CC(OC(C)=O)[C@@]3(C)C4=CC(=O)OC(c5ccoc5)[C@]4(C)CCC32)C1(C)C (stereo not given in full)		inactive
CO[C@@H]1COC(=O)C/C=C\[C@H](C)COC(=O)[C@H](Cc2ccccc2)NC(=O)C/C=C\[C@H]1C	-56.6% [at 11.4 µM]	
COC(=O)c1ccc(C(NC(=O)OCc2ccccc2)/C(=C/[C@@H](C)C(=O)N(C)Cc2cccnc2)c2cccnc2)cc1 (stereo not given in full)		inactive
CC(C)=CCc1c(O)cc2occ(-c3ccc4c(c3)OCO4)c(=O)c2c1O		inactive
C[C@@H]1O[C@H]2C3=C(C(=O)[C@H]4O[C@@H]4[C@H]3O)[C@@H]1[C@@H]1[C@@H](C)OC=C3[C@H](O)[C@H]4O[C@@H]4/C(=N\OCc4ccccc4)[C@]312	-31.8% [at 11.4 µM]	
C#CCCCO/N=C1/[C@H]2O[C@@H]2[C@@H](O)[C@H]2[C@H]1CCn1c(=O)n([C@@H](CC)c3ccccc3)c(=O)n12	-55.5% [at 11.4 µM]	
Clc1ccc(C2[C@H]3CN(Cc4ccc(-c5ccccc5)cc4)[C@H](c4ccccc4)C34CC2(c2ccccc2)C4)cn1 (stereo not given in full)		inactive
COc1ccc(OCC2CC3C(CCC(C)C3c3ccc(Br)cc3)C(=O)O2)cc1 (stereo not given)	-84.4% [at 11.4 µM]	
CC(=O)OCC1OC(C#Cc2ccc(F)cc2F)C=CC1OC(C)=O (stereo not given)	-91.4% [at 11.4 µM]	
C/C(=C\[C@@H](NP(=O)(c1ccccc1)c1ccccc1)c1ccccc1)CO[Si](c1ccccc1)(c1ccccc1)C(C)(C)C		inactive
CCCCc1nc2c(c3c1CC(C)OC3)CN(CCC(C)C)CC2 (stereo not given)	-60.1% [at 11.4 µM]	
CCCCNC(=O)C(c1ccc(OCC(=O)OC)c(C(=O)OC)c1)N(Cc1ccccc1)C(=O)CCCCCN1C(=O)NC(c2ccc(-c3ccccc3)cc2)C(C(=O)OCc2ccccc2)=C1C (stereo not given)		inactive
COC(=O)[C@@]1(Cc2ccc(OC)cc2)[C@@H]2[C@@H](CC(=O)[C@H]2CC(=O)C(=O)N(C)C)CN1C(=O)c1ccccc1		inactive
CCOC(=O)OCC1OC(c2cc(C)cc(C)c2)C=CC1OC(=O)OCC (stereo not given)	-69.3% [at 11.4 µM]	
